Results published in PubChem BioAssay AID938 (National Center for Advancing Translational Sciences (NCATS), 2007).
“And” between values parts separate entries of the source, which are not always exact repeats. Identical values can stand only once. In all, about 73,000 compounds went through this assay and about 1,800 (2.5%) were called active. About 13% were inconclusive and are not listed. The list comes from a sample in which actives are over-represented; it also holds similar structures and randomly drawn compounds. Entries that show only a call come without a potency. A number with no mark means an inactive call. Calls follow the shape of the dose curve; as a rule, active = well fitted activation curve with a large enough effect; inconclusive = small, poorly fitted or top-dose-only effect; inactive = no such curve, though single readings can be large or run the other way.

Test: qHTS Assay for Agonists of the Thyroid Stimulating Hormone Receptor: Activators of Intracellular cAMP Concentrations in Parental HEK 293; also: nearly all actives have a fitted effect of over 55% in size
Details: parental HEK293 CNG cAMP sensor, membrane potential fluorescence; series mostly up to 57.1 µM
Summary of the method: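 Parental HEK 293 cells stably expressing a cAMP-gated CNG channel were loaded with membrane potential dye containing 100 uM RO 20-1724 for 60 min. Compound added for 30 min; depolarization read as fluorescence intensity at 590 nm.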
Potency is read from the fitted curve at half-maximal effect.

Row | Compound | activation | Potency
1 | CCCOc1ccc2c3c(c(=O)oc2c1OCCC)CCC3 |  | 3.16 µM (active)
2 | COc1ccccc1NC(=O)C1=C(C)Nc2nnnn2C1c1cccc(Br)c1 (stereo not drawn) |  | inactive
3 | Oc1ccc2ccccc2c1C=NCc1c(O)ccc2ccccc12 | 1.97% [at 11.4 µM] | 
4 | O=C(NCc1ccco1)c1cccn2c(=O)c3cc(Br)ccc3nc12 |  | inactive
5 | CC(Sc1nc2ccccc2c(=O)n1Cc1ccco1)C(=O)c1ccccc1 (stereo not drawn) |  | 15.8 µM (active)
6 | COC(=O)c1ccccc1NC(=O)Cn1nc(C(F)(F)F)c2c1CCC2 |  | 25.1 µM (active)
7 | Cc1cc(NC(=O)Cn2nc(C(F)(F)F)c3c2CCCC3)no1 |  | inactive
8 | O=C(OCC(COC(=O)c1ccccc1)(COC(=O)c1ccccc1)COC(=O)c1ccccc1)c1ccccc1 |  | inactive
9 | CCCNC(=O)OC[C@@H]1O[C@H](c2ccccc2)C=C[C@@H]1Oc1ccc(OC)cc1 | 1.38% [at 11.4 µM] | 
10 | CC(C)C(c1nnnn1C1CCCC1)N1CCN(c2ccccc2F)CC1 (stereo not drawn) |  | 15.8 µM (active)
11 | Nc1nonc1-c1nc2ccccc2n1CCC(=O)O |  | inactive
12 | O=C(Cn1nc(C(F)(F)F)c2c1CCC2)NCc1ccc(F)cc1 |  | inactive
13 | CN1CCN(c2ccc(NC(=O)COc3ccc(Cl)cc3Cl)cc2)CC1 |  | inactive
14 | COC(=O)[C@@]1(Cc2ccc(OC)cc2)[C@H]2c3cc(C(=O)N4CCCC4)n(Cc4ccc(OC(F)(F)F)cc4)c3C[C@H]2CN1C(=O)c1ccccc1 |  | 2.51 µM (active)
15 | CCOC(=O)c1cc2sccc2n1Cc1ccc(C#N)cc1 |  | 15.8 µM (active)
16 | Cc1nc2cnc(Nc3ccccc3)nc2n(Cc2ccc(F)cc2)c1=O |  | inactive
17 | CC(Sc1nncn1C)C(=O)Nc1ccccc1-c1ccccc1 (stereo not drawn) |  | inactive
18 | CCOC(=O)NCc1ccc2c(c1)OCO2 |  | inactive
19 | CCCOc1ccc(NC(=O)C2CCCNC2=O)cc1 (stereo not drawn) |  | inactive
20 | CCSC(C)CC1C/C(=N/O)c2c(C)noc2C1 (stereo not drawn) |  | inactive
21 | N[C@@H](C(=O)O)c1ccc(P(=O)(O)O)cc1 |  | inactive
22 | COc1ccc(/C=C/NC(=O)c2ccc(OC)cc2)cc1 | -3.02% [at 11.4 µM] | 
23 | Cn1c(SCC(=O)c2cccs2)nnc1-c1ccco1 |  | inactive
24 | CS(=O)(=O)N1CCN(C(=O)c2cc3ccccc3oc2=O)CC1 |  | inactive

Row | Compound | activation | Potency
25 | CN1CCC(CNC(=O)c2ccc(-n3c(=O)c(=O)[nH]c4ccccc43)cc2)CC1 |  | inactive
26 | CCCOC(=O)c1[nH]c2c(c1C)C(=O)CC(c1cc(OC)c(OC)c(OC)c1)C2 (stereo not drawn) |  | 15.8 µM (active)
27 | Cc1nc2c(c(=O)n1Cc1ccco1)c1nc3ccccc3nc1n2Cc1ccccc1 |  | inactive
28 | CCOc1ccc(CN(Cc2ccco2)C(c2cccs2)c2nnnn2C(C)(C)C)cc1 (stereo not drawn) |  | inactive
29 | CCCOc1ccccc1C1CC(=O)Nc2cc3c(cc21)OCO3 (stereo not drawn) |  | 7.94 µM (active)
30 | CC1CN(C2CCCCC2)c2nc3c(c(=O)n(C)c(=O)n3C)n2C1 (stereo not drawn) |  | inactive
31 | CCC(c1nnnn1Cc1ccco1)N(CCc1ccccc1)Cc1cc2cccc(C)c2[nH]c1=O (stereo not drawn) |  | 12.6 µM (active)
32 | O=C(COc1ccc2c3c(c(=O)oc2c1)CCC3)NC1CCCCC1 |  | inactive
33 | CCc1ccc2oc(=O)cc(CN3CCCCC3C)c2c1 (stereo not drawn) |  | 25.1 µM (active)
34 | O=C(c1ccco1)N1CCN(C(=O)C2c3ccccc3Oc3ccccc32)CC1 |  | inactive
35 | CC1CN(C(=O)c2ccc3c(c2)OCO3)OC(c2ccccc2)O1 (stereo not drawn) |  | inactive
36 | O=C(CC1N=C2c3ccccc3N=C(SCc3ccccc3Cl)N2C1=O)NCc1ccco1 (stereo not drawn) |  | 15.8 µM (active)
37 | CC1CCCN(Cc2nc3c(c(=O)n(C)c(=O)n3C)n2CC(=O)c2ccccc2)C1 (stereo not drawn) |  | inactive
38 | CC(=O)Nc1nonc1-c1nc2ccccc2n1Cc1ccccn1 |  | inactive
39 | O=C(O)c1ccc(Cl)c(S(=O)(=O)Nc2ccccc2Cl)c1 |  | inactive
40 | Cc1cccc(-n2ncc3c(N4CCc5ccccc54)ncnc32)c1 |  | inactive
41 | COc1ccc(OC)c(C(=O)c2coc3ccc(O)c(CN4CCOCC4)c23)c1 |  | inactive
42 | CC1(C)OC(C(O)(c2ccccc2)c2ccccc2)C(C(O)(c2ccccc2)c2ccccc2)O1 (stereo not drawn) | 25.8% [at 11.4 µM] | 
43 | Cc1nnc(N(Cc2ccco2)C(=O)c2ccno2)s1 |  | inactive
44 | COC(=O)c1ccc(NCC(=O)c2ccccc2)cc1 |  | inactive
45 | COc1cc(Cl)c(S(=O)(=O)n2cnc(C)c2)cc1Cl | 12.1% [at 11.4 µM] | 
46 | Cc1cccc(C2c3c(n(C)c(=O)n(C)c3=O)N=C3c4ccccc4C(=O)C32)c1 (stereo not drawn) |  | inactive
47 | CCOC(=O)N1CCC(O)(c2cc(C)c(C)cc2C)CC1 |  | inactive
48 | c1ccc(COc2nsnc2N2CCOCC2)cc1 |  | inactive

Row | Compound | activation | Potency
49 | CC1CCCCN1CCCNC(=O)c1ccc(-n2c(=O)c(=O)[nH]c3ccccc32)cc1 (stereo not drawn) |  | inactive
50 | N#Cc1ccc(C(c2nnnn2CCc2ccccc2)N2CCCCCC2)cc1 (stereo not drawn) |  | 15.8 µM (active)
51 | O=C(O)COc1c(Cl)cc(Cl)c2cccnc12 | 14.2% [at 11.4 µM] | 
52 | c1ccc(CSc2nnc(-c3ccco3)n2Cc2ccccc2)cc1 |  | 15.8 µM (active)
53 | CC(=O)OCC1OC(C#CCCCc2ccccc2)C=CC1OC(C)=O (stereo not drawn) | -0.905% [at 11.4 µM] | 
54 | COCc1nnc(NC(=O)CS(=O)(=O)Cc2ccccc2)s1 |  | inactive
55 | CC1CCCCN1CC(=O)NCc1ccc2c(c1)OCO2 (stereo not drawn) |  | inactive
56 | O=C(Nc1nc(-c2ccc3c(c2)OCO3)cs1)c1ccncc1 |  | 20 µM (active)
57 | COc1ccc(-c2nn3c(-c4ccccc4)nnc3s2)cc1OC |  | inactive
58 | Cn1c(/C(C#N)=C2/CCCCCN2)nc2ccccc21 |  | inactive
59 | O=C(CC(Cc1ccccc1)C(=O)O)NCCc1ccc2c(c1)OCO2 (stereo not drawn) |  | inactive
60 | COC(=O)[C@@]1(Cc2ccc(F)cc2)[C@H]2c3cc(C(=O)N(C)C)n(CCc4c[nH]c5ccc(OC)cc45)c3C[C@H]2CN1C(=O)c1ccccc1 |  | inactive
61 | COc1ccccc1C(=O)C(O)c1ccccc1OC (stereo not drawn) |  | inactive
62 | COc1ccc(CCNC(=O)c2cc3sccc3n2C)cc1OC |  | inactive
63 | O=C(CSc1nnc(-c2ccoc2)o1)N1CCOCC1 |  | inactive
64 | Cc1ccc(-c2nn(CC(C)(C)C)c3ncnc(N)c23)cc1 |  | inactive
65 | Cc1ccc(Cn2c(C)nc3c(c2=O)c2nc4ccccc4nc2n3Cc2ccco2)cc1 |  | inactive
66 | O=C(c1cccc(F)c1)N1CCC2(CC1)CCN(c1ccccc1)CC2 |  | inactive
67 | CCC(=O)c1cc2c(cc1NC(=O)c1cccs1)OCCO2 |  | inactive
68 | Cc1ccc(S(=O)(=O)NCC(=O)OCC(=O)N2CCc3ccccc32)cc1 |  | inactive
69 | CCCCOC(=O)NCN1C(=O)C2C3C=CC(C3)C2C1=O (stereo not drawn) |  | inactive
70 | CC(C)C(c1nnnn1CCc1ccccc1)N1CCN(C(=O)c2ccco2)CC1 (stereo not drawn) |  | inactive
71 | Cn1c2c(c(=O)n(C)c1=O)CN(Cc1ccco1)CN2 |  | inactive
72 | COc1ccc(C(C(O)C(=O)c2c[nH]c3ccccc23)N2CCN(c3ccccc3)CC2)cc1 (stereo not drawn) |  | inactive

Row | Compound | activation | Potency
73 | COCCn1c(CN2CCC(Cc3ccccc3)CC2)nc2c1c(=O)n(C)c(=O)n2C |  | inactive
74 | COc1ccccc1CNc1ncncc1-c1cccc(NS(C)(=O)=O)c1 |  | inactive
75 | COc1c(C)cccc1C(=O)Nc1cc(Cl)ccc1N1CCOCC1 |  | 25.1 µM (active)
76 | CCC(C)(C)n1nnnc1C(c1cccs1)N1CCN(Cc2ccccc2)CC1 (stereo not drawn) |  | 12.6 µM (active)
77 | COC(=O)[C@@]1(Cc2ccc(F)cc2)[C@H]2c3cc(C(=O)N4CCCC4)n(C[C@H](O)CO)c3C[C@H]2CN1C(=O)c1ccccc1 |  | inactive
78 | CO[C@@H]1COC(=O)C/C=C\[C@H](C)[C@@H](NS(=O)(=O)c2ccc(C)cc2)COC(=O)C/C=C\[C@@H]1C | 2.07% [at 11.4 µM] and 4.9% [at 11.4 µM] | 
79 | Cc1cc(NC(=O)CN2CCCCC2C)nc2c1c(=O)oc1ccccc12 (stereo not drawn) |  | inactive
80 | COCCNc1cc(-c2c(C)noc2C)ncn1 |  | inactive
81 | CCC1Oc2ccc(Cl)cc2N(CC(=O)O)C1=O (stereo not drawn) |  | inactive
82 | CCCn1c(C)nc2c(NCCCCN(CC)CC)nc(C)nc21 |  | inactive
83 | Cc1cc(N2CCN(Cc3ccc4c(c3)OCO4)CC2)n2ncnc2n1 |  | inactive
84 | CCC/C=C(\CCC)C(NC(=O)Cc1ccccc1)c1ccc(C(=O)OC)cc1 (stereo not drawn) |  | 15.8 µM (active)
85 | CC(=O)N1CCC2(CCCN(Cc3ccc(C#N)cc3)C2)CC1 |  | inactive
86 | COCCn1c(-c2ccc(OC)c(OC)c2)nc2ccccc21 |  | inactive
87 | Cc1cccc2cc(CN(Cc3ccc4c(c3)OCO4)Cc3nnnn3C3CCCC3)c(=O)[nH]c12 |  | 31.6 µM (active)
88 | CCN1CCCC1CNc1ncnc2c1[nH]c1ccc(F)cc12 (stereo not drawn) |  | inactive
89 | O=C(CSc1nnc(-c2cnccn2)n1Cc1ccco1)c1ccc(Cl)c(Cl)c1 |  | 25.1 µM (active)
90 | O=C(O)CSCc1nc2ccccc2s1 |  | inactive
91 | Cc1ccc(N2CCN(c3ccc(C)cc3)C2c2ccccn2)cc1 |  | inactive
92 | Cn1cccc1C1(C(F)(F)F)NCCNC1=O (stereo not drawn) |  | inactive
93 | O=C1OCCC=C1[C@@H](O)CCc1ccccc1 | -4.2% [at 11.4 µM] | 
